# Measured values from PubChem BioAssay AID1159580 (chemical genetic matrix, 2015).
# Among all 5,500 compounds or so, about 2,000 (36%) were called active. Not shown: some 18% with an inconclusive outcome. Some of the results follow. Values without a mark were called inactive. Rule as the data show it: active = normalized growth mostly below about 0.91 (no sharp cut-off); inconclusive = no clear call, values can overlap the other calls; inactive = mostly above about 0.92.
# Test: chemical genetic growth profiling, strain panel (AID 1159580);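 also: tested at 20 µM; growth read once vehicle control cultures reached saturation at 30 °C; 1 = growth at the plate median or of vehicle wells; lower values mean less growth of the strain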
# Conditions: S. cerevisiae deletion strains, growth OD
smiles,measurement,setting,value
C[C@@H]1OC(O[C@H]2[C@H](OC(=O)[C@]34CCC(C)(C)CC3C3=CCC5[C@@]6(C)CC[C@H](OC7O[C@@H](C)[C@H](O[C@@H]8OC[C@@H](O)[C@H](O)[C@H]8O)[C@@H](O)[C@H]7O)C(C)(C)C6CC[C@@]5(C)[C@]3(C)CC4O)OC[C@H](O)[C@H]2O)[C@H](O)[C@H](O)[C@H]1O[C@@H]1O[C@H](CO)[C@@H](O)[C@H](O)[C@H]1O (some centres not stated),normalized growth,"locus YBR021W, strain FUR4, stronger effect = lower value",0.963
same,normalized growth,"locus YBR229C, strain ROT2, stronger effect = lower value",0.967
same,normalized growth,"locus YCL029C, strain bik1, stronger effect = lower value",1.01
same,normalized growth,"locus YDL035C, strain GPR1, stronger effect = lower value",0.785 (active)
same,normalized growth,"locus YDL074C, strain BRE1, stronger effect = lower value",0.885
same,normalized growth,"locus YDL101C, strain DUN1, stronger effect = lower value",0.984
same,normalized growth,"locus YDL134C, strain PPH21, stronger effect = lower value",0.883 (active)
same,normalized growth,"locus YDL185W, strain tfp1, stronger effect = lower value",0.974
same,normalized growth,"locus YDL192W, strain arf1, stronger effect = lower value",0.825 (active)
same,normalized growth,"locus YDR101C, strain arx1, stronger effect = lower value",0.985
same,normalized growth,"locus YDR162C, strain NBP2, stronger effect = lower value",0.0581 (active)
same,normalized growth,"locus YDR318W, strain mcm21, stronger effect = lower value",0.917
same,normalized growth,"locus YDR388W, stronger effect = lower value",0.918 (active)
same,normalized growth,"locus YDR502C, strain sam2, stronger effect = lower value",0.936
same,normalized growth,"locus YEL061C, strain CIN8, stronger effect = lower value",0.95
same,normalized growth,"locus YER110C, stronger effect = lower value",0.996
same,normalized growth,"locus YER155C, strain BEM2, stronger effect = lower value",1.12 [resistant] (active)
same,normalized growth,"locus YER167W, strain BCK2, stronger effect = lower value",0.895 (active)
same,normalized growth,"locus YGL078C, strain dbp3, stronger effect = lower value",0.929
same,normalized growth,"locus YGL086W, strain mad1, stronger effect = lower value",0.977
same,normalized growth,"locus YGL248W, strain PDE1, stronger effect = lower value",0.993
same,normalized growth,"locus YGR135W, strain pre9, stronger effect = lower value",0.978
same,normalized growth,"locus YGR252W, strain gcn5, stronger effect = lower value",0.934
same,normalized growth,"locus YHR030C, strain SLT2, stronger effect = lower value",0.323 (active)
same,normalized growth,"locus YHR079C, strain IRE1 (second series), stronger effect = lower value",0.975
same,normalized growth,"locus YHR094C, strain hxt1, stronger effect = lower value",0.982
same,normalized growth,"locus YHR129C, strain ARP1, stronger effect = lower value",0.923
same,normalized growth,"locus YHR200W, strain rpn10, stronger effect = lower value",0.974
same,normalized growth,"locus YIL066C, strain RNR3, stronger effect = lower value",0.912
same,normalized growth,"locus YIL073C, strain SPO22, stronger effect = lower value",0.936
same,normalized growth,"locus YIL125W, strain kgd1, stronger effect = lower value",0.958
same,normalized growth,"locus YIR030C, strain dcg1, stronger effect = lower value",0.969
same,normalized growth,"locus YJL095W, strain BCK1, stronger effect = lower value",0.33 (active)
same,normalized growth,"locus YJL134W, strain LCB3, stronger effect = lower value",1.04
same,normalized growth,"locus YJL168C, strain set2, stronger effect = lower value",1.01
same,normalized growth,"locus YJL187C, strain SWE1 (second series), stronger effect = lower value",0.925
same,normalized growth,"locus YJR043C, strain POL32, stronger effect = lower value",0.858
same,normalized growth,"locus YJR075W, strain HOC1, stronger effect = lower value",0.957
same,normalized growth,"locus YKL009W, strain mrt4, stronger effect = lower value",0.876 (active)
same,normalized growth,"locus YKL068W, stronger effect = lower value",0.949
same,normalized growth,"locus YKL085W, strain MDH1 (second series), stronger effect = lower value",0.904 (active)
same,normalized growth,"locus YKL085W, strain MDH1, stronger effect = lower value",0.904 (active)
same,normalized growth,"locus YKR001C, strain vps1, stronger effect = lower value",0.721 (active)
same,normalized growth,"locus YLR039C, strain RIC1, stronger effect = lower value",0.842
same,normalized growth,"locus YLR058C, strain SHM2, stronger effect = lower value",0.972
same,normalized growth,"locus YLR102C, strain apc9, stronger effect = lower value",0.982
same,normalized growth,"locus YLR262C, strain YPT6, stronger effect = lower value",0.709
same,normalized growth,"locus YLR268W, strain sec22, stronger effect = lower value",0.966
same,normalized growth,"locus YLR330W, strain CHS5, stronger effect = lower value",0.993
same,normalized growth,"locus YLR342W, strain FKS1 (second series), stronger effect = lower value",0.927
same,normalized growth,"locus YLR371W, strain rom2, stronger effect = lower value",0.714 (active)
same,normalized growth,"locus YLR418C, strain cdc73, stronger effect = lower value",0.745 (active)
same,normalized growth,"locus YML016C, strain PPZ1, stronger effect = lower value",1
same,normalized growth,"locus YML032C, strain rad52, stronger effect = lower value",0.824 (active)
same,normalized growth,"locus YML124C, strain tub3, stronger effect = lower value",0.993
same,normalized growth,"locus YMR078C, strain ctf18, stronger effect = lower value",0.987
same,normalized growth,"locus YMR223W, strain ubp8, stronger effect = lower value",0.895 (active)
same,normalized growth,"locus YMR307W, strain GAS1, stronger effect = lower value",0.212 (active)
same,normalized growth,"locus YNL067W, strain RPL9B, stronger effect = lower value",0.983
same,normalized growth,"locus YNL128W, strain TEP1, stronger effect = lower value",0.887
same,normalized growth,"locus YNL153C, strain GIM3, stronger effect = lower value",0.958
same,normalized growth,"locus YNL233W, strain BNI4, stronger effect = lower value",0.997
same,normalized growth,"locus YNL250W, strain rad50, stronger effect = lower value",0.891 (active)
same,normalized growth,"locus YNL271C, strain bni1, stronger effect = lower value",1
same,normalized growth,"locus YNL298W, strain CLA4, stronger effect = lower value",0.838 (active)
same,normalized growth,"locus YNL307C, strain MCK1, stronger effect = lower value",0.991
same,normalized growth,"locus YNR052C, strain pop2, stronger effect = lower value",0.815 (active)
same,normalized growth,"locus YOL012C, strain htz1",2.15 [resistant] (active)
same,normalized growth,"locus YOL147C, strain pex11, stronger effect = lower value",0.986
same,normalized growth,"locus YOR061W, strain CKA2, stronger effect = lower value",0.59 (active)
same,normalized growth,"locus YOR069W, strain VPS5, stronger effect = lower value",1.01
same,normalized growth,"locus YOR136W, strain idh2, stronger effect = lower value",0.951
same,normalized growth,"locus YOR144C, strain elg1, stronger effect = lower value",0.982
same,normalized growth,"locus YOR184W, strain ser1, stronger effect = lower value",0.79 (active)
same,normalized growth,"locus YOR316C, strain cot1, stronger effect = lower value",0.984
same,normalized growth,"locus YPL055C, strain LGE1, stronger effect = lower value",0.841
same,normalized growth,"locus YPL241C, strain CIN2, stronger effect = lower value",0.989
same,normalized growth,"locus YPR119W, strain clb2, stronger effect = lower value",0.988
same,normalized growth,"locus YPR141C, strain kar3, stronger effect = lower value",0.981
same,normalized growth,"locus YPR163C, strain tif3, stronger effect = lower value",0.935
same,normalized growth,"locus YPR167C, strain met16, stronger effect = lower value",0.861 (active)
same,normalized growth,"strain wtn01, stronger effect = lower value",0.955
